# Measurements: PubChem BioAssay AID686928 (Broad Institute, 2013)
# Potency and affinity values are given separately. The source made the active and inactive calls. How the calls were made is not given here.
# Experiment: human cervical cancer cell viability loss – 24 h, plate reader, dry powder, cytotoxicity control, dose response (AID 686928)
# Conditions: HeLa cytotoxicity; series mostly up to 80 µM; activity change, negative = cytotoxicity: at the top concentration
SMILES,"activity change, negative = cytotoxicity",outcome
COc1ccc(S(=O)(=O)Nc2nnc(-c3ccc4c(c3)OCCO4)o2)cc1,3.93% [at 100 µM] (inactive),
Cn1nc(NC(=O)c2ccco2)c2cc3ccccc3nc21,-0.497% (inactive),
Cc1cc(F)c2cc3c(NC(=O)c4ccco4)nn(C)c3nc2c1,2.86% [at 100 µM] (inactive),
Cc1cccc(-n2cnc(=O)c3ccccc32)c1,-8.44% (inactive),
O=c1[nH]cnc2ccccc12,-6.67% (inactive),
COc1ccc2c(=O)ncn(-c3cccc(Cl)c3)c2c1,-1.88% (inactive),
O=c1nc(-c2ccccc2)n(-c2cccc(Cl)c2)c2ccccc12,0.608% (inactive),
C(=N\c1nnc(-c2ccc3c(c2)OCCO3)o1)/c1ccccc1,-8.71% [at 100 µM] (inactive),
Cc1ccc2cc3c(NC(=O)c4cc5ccccc5o4)nn(C)c3nc2c1,-46.2% [at 100 µM] (inactive),
Cc1ccc2cc3c(NC(=O)c4ccoc4)nn(C)c3nc2c1,-3.71% (inactive),
COc1ccc2cc3c(NC(=O)c4ccco4)nn(C)c3nc2c1,-34.2% [at 100 µM] (inactive),
O=c1ncn(-c2ccc(Cl)cc2)c2ccccc12,2.74% (inactive),
O=C1C(=O)N(Cc2ccccc2Cl)c2ccccc21,-5.25% (inactive),
O=C(Nc1nnc(-c2ccc3c(c2)OCCO3)o1)C1CCCCC1,,inactive
NC(=O)c1ccccc1Nc1cccc(Cl)c1,-29.1% (inactive),
O=C(Nc1nnc(-c2ccc3c(c2)OCCO3)o1)C1CCC1,5.69% [at 100 µM] (inactive),
O=c1ncn(-c2ccccc2)c2ccccc12,4.02% (inactive),
O=C(Nc1nnc(-c2cccc(Cl)c2)o1)C1CCCCC1,-0.512% (inactive),
O=c1ncn(-c2cccc(Cl)c2)c2ccc(Cl)cc12,-6.27% (inactive),

SMILES,"activity change, negative = cytotoxicity",outcome
CN(C)/C=N/c1nnc(-c2ccc3c(c2)OCCO3)o1,-5.9% [at 100 µM] (inactive),
O=c1ncn(-c2ccc(Cl)c(Cl)c2)c2ccccc12,-5.87% (inactive),
COc1ccc(-c2nnc(NC(C)=O)o2)cc1,-0.903% [at 100 µM] (inactive),
O=C(Cc1ccc(-c2ccccc2)cc1)NC1CNC1,-10.9% [at 100 µM] (inactive),
Cn1nc(NC(=O)c2ccco2)c2ccccc21,-4.66% [at 100 µM] (inactive),
O=c1ncn(-c2cc(Cl)cc(Cl)c2)c2ccccc12,-5.54% (inactive),
O=S(=O)(Nc1nnc(-c2ccc3c(c2)OCCO3)o1)c1ccc(Cl)cc1,2.3% [at 100 µM] (inactive),
CCn1nnnc1NC(C)c1ccc(N2CCCC2)cc1 (stereo not drawn),-0.569% [at 100 µM] (inactive),
O=C(Nc1nnc(-c2ccccc2Cl)o1)C1CCCCC1,-10.8% [at 100 µM] (inactive),
COc1cccc(-n2cnc(=O)c3ccccc32)c1,-1.94% (inactive),
CCc1ccc2cc3c(NC(=O)c4ccco4)nn(C)c3nc2c1,-37.8% (inactive),
O=C(Nc1nnc(-c2ccc3c(c2)OCCO3)o1)C1CC1,2.93% [at 100 µM] (inactive),
Cc1ccc2cc3c(NC(=O)c4ccccn4)nn(C)c3nc2c1,10.8% [at 100 µM] (inactive),
CC(C)(C)OC(=O)N1CCC(C(=O)Nc2nnc(-c3ccc4c(c3)OCCO4)o2)CC1,5.35% [at 100 µM] (inactive),
O=c1ncn(-c2cccc(Cl)c2)c2cccc(Cl)c12,-3.27% (inactive),
Cc1cc(F)cc2nc3c(cc12)c(NC(=O)c1ccco1)nn3C,2.47% [at 100 µM] (inactive),
Cc1nc(=O)c2ccccc2n1-c1cccc(Cl)c1,1.96% (inactive),
COc1ccc(-c2nnc(NC(=O)C3CCCCC3)o2)cc1,-9.23% [at 100 µM] (inactive),
O=C(O)c1ccccc1Nc1cccc(Cl)c1,14% (inactive),
